Several values for one entry are separate records, joined by “and”; a condition that tells them apart may be missing. Equal entries are not always repeated. Out of some 5,500 compounds screened, about 2,000 (36%) were called active. Not shown: some 18% with an inconclusive outcome. Cut-off read from the data, not from the text of the source: active = normalized growth mostly below about 0.91 (no sharp cut-off); inconclusive = no clear call, values can overlap the other calls; inactive = mostly above about 0.92. This is one part of the list.
Assay: chemical genetic growth profiling, strain panel (AID 1159580);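 note: tested at 20 µM; growth read once vehicle control cultures reached saturation at 30 °C; 1 = growth at the plate median or of vehicle wells; lower values mean less growth of the strain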
Settings: S. cerevisiae deletion strains, growth OD

Measured: normalized growth

CN(C)CCC=C1c2ccccc2C=Cc2ccccc21
active: locus YAL021C, strain ccr4, hits give low values 0.893 | locus YAL026C, strain drs2, hits give low values 0.901 | locus YDR137W, strain rgp1, hits give low values 1.18 [resistant]
inactive: locus YAL013W, strain DEP1, hits give low values 0.995 | locus YAL030W, strain snc1, hits give low values 0.982 | locus YAL040C, strain CLN3, hits give low values 1.07 | locus YBL061C, strain skt5, hits give low values 0.995 | locus YBR009C, strain hhf1, hits give low values 0.99 | locus YBR021W, strain FUR4, hits give low values 0.958 | locus YBR023C, strain chs3, hits give low values 0.978 | locus YBR171W, strain sec66, hits give low values 1 | locus YBR229C, strain ROT2, hits give low values 0.995 | locus YBR231C, strain swc5, hits give low values 0.997 | locus YBR279W, strain paf1, hits give low values 0.979 | locus YCL011C, strain gbp2, hits give low values 0.984 | locus YCL016C, strain dcc1, hits give low values 0.954 | locus YCL029C, strain bik1, hits give low values 1 | locus YCL061C, strain MRC1 (second series), hits give low values 0.999 | locus YCL061C, strain MRC1, hits give low values 0.992 | locus YCL069W, strain vba3, hits give low values 0.993 | locus YCR088W, strain abp1, hits give low values 0.998 | locus YDL005C, strain med2, hits give low values 0.991 | locus YDL035C, strain GPR1, hits give low values 0.954 | locus YDL040C, strain nat1, hits give low values 0.967 | locus YDL074C, strain BRE1, hits give low values 0.956 | locus YDL101C, strain DUN1, hits give low values 1.02 | locus YDL134C, strain PPH21, hits give low values 0.996 | locus YDL185W, strain tfp1, hits give low values 0.949 | locus YDL192W, strain arf1, hits give low values 0.988 | locus YDR001C, strain nth1, hits give low values 0.983 | locus YDR069C, strain doa4, hits give low values 0.918 | locus YDR101C, strain arx1, hits give low values 1.05 | locus YDR150W, strain NUM1, hits give low values 0.987 | locus YDR159W, strain sac3, hits give low values 1 | locus YDR162C, strain NBP2, hits give low values 0.95 | locus YDR195W, strain ref2 1.05 | locus YDR297W, strain sur2, hits give low values 0.971 | locus YDR318W, strain mcm21, hits give low values 0.982 | locus YDR334W, strain swr1, hits give low values 0.958 | locus YDR335W, strain msn5, hits give low values 0.969 | locus YDR388W, hits give low values 0.959 | locus YDR392W, strain spt3, hits give low values 0.988 | locus YDR502C, strain sam2, hits give low values 0.996 | locus YEL003W, strain gim4, hits give low values 0.987 | locus YEL037C, strain rad23, hits give low values 1 | locus YEL061C, strain CIN8 (second series), hits give low values 0.982 | locus YEL061C, strain CIN8, hits give low values 0.99 | locus YER002W, strain NOP16, hits give low values 1.04 | locus YER015W, strain faa2, hits give low values 0.969 | locus YER016W, strain bim1, hits give low values 0.998 | locus YER110C, hits give low values 0.984 | locus YER111C, strain swi4, hits give low values 0.993 | locus YER155C, strain BEM2 (second series), hits give low values 0.967 | locus YER155C, strain BEM2, hits give low values 1.02 | locus YER167W, strain BCK2, hits give low values 0.999 | locus YFR010W, strain ubp6, hits give low values 0.95 | locus YGL078C, strain dbp3, hits give low values 0.985 | locus YGL086W, strain mad1, hits give low values 1.01 | locus YGL167C, strain pmr1, hits give low values 0.976 | locus YGL173C, strain kem1, hits give low values 1 | locus YGL227W, strain vid30, hits give low values 0.97 | locus YGL240W, strain doc1, hits give low values 1.02 | locus YGL248W, strain PDE1, hits give low values 0.998 | locus YGL253W, strain hxk2, hits give low values 0.988 | locus YGR135W, strain pre9, hits give low values 0.919 | locus YGR252W, strain gcn5, hits give low values 0.904 | locus YHR013C, strain ard1, hits give low values 0.945 | locus YHR027C, strain rpn1, hits give low values 0.953 | locus YHR030C, strain SLT2, hits give low values 0.983 and 1.01 | locus YHR079C, strain IRE1 (second series), hits give low values 0.984 | locus YHR079C, strain IRE1, hits give low values 1.02 | locus YHR094C, strain hxt1, hits give low values 0.99 | locus YHR129C, strain ARP1, hits give low values 0.993 | locus YHR142W, strain chs7, hits give low values 0.959 | locus YHR200W, strain rpn10, hits give low values 0.998 | locus YIL066C, strain RNR3, hits give low values 0.974 | locus YIL073C, strain SPO22, hits give low values 0.94 | locus YIL125W, strain kgd1, hits give low values 1.02 | locus YIR030C, strain dcg1, hits give low values 0.988 | locus YJL092W, strain hpr5, hits give low values 0.98 | locus YJL095W, strain BCK1 (second series), hits give low values 0.98 | locus YJL095W, strain BCK1, hits give low values 0.903 and 1.02 | locus YJL115W, strain asf1, hits give low values 0.951 | locus YJL129C, strain trk1, hits give low values 1.01 | locus YJL134W, strain LCB3, hits give low values 0.988 | locus YJL154C, strain vps35, hits give low values 0.979 | locus YJL164C, strain tpk1, hits give low values 0.998 | locus YJL166W, strain qcr8, hits give low values 0.996 | locus YJL187C, strain SWE1 (second series), hits give low values 1.01 | locus YJR043C, strain POL32, hits give low values 1.04 | locus YJR066W, strain TOR1, hits give low values 0.956 | locus YJR075W, strain HOC1, hits give low values 0.982

Source: PubChem BioAssay AID1159580 (chemical genetic matrix, 2015)
